Data published in PubChem BioAssay (NCATS).
Results filed as inconclusive are left out. Active and inactive are the calls of the source. The call rests on the fitted dose curve; in most records, active means well fitted inhibition curve with a large enough effect; inconclusive means small, poorly fitted or top-dose-only effect; inactive means no such curve, though single readings can be large or run the other way.

Tested on: Zika virus NS2B-NS3 protease (linked construct)
Assay: Primary screen NINDS Rhodamine qHTS for Zika virus inhibitors (AID 1347160); further: nearly all actives have a fitted effect of over 55% in size
Conditions: purified NS2B-NS3 protease, Rhodamine110 substrate fluorescence; series mostly up to 33.1 µM; activity change, negative = inhibition: at the top concentration
Summary of the method: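 Enzyme (25 nM, linked NS2B-NS3) was preincubated 15 min with compound in 10 mM Tris-HCl pH 8.0, 0.01% Tween 20. Rhodamine110 substrate (1.5 microM) was then added and fluorescence read at start and after 15 min.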
On the % scale 0 is the no-effect control and ±100 the full control effect; potency means the concentration at half of the fitted maximal effect.

Row | SMILES | Potency | activity change, negative = inhibition | outcome
1 | CC(C)[C@@H](C(=O)O)N1Cc2c(cc(O)c3c2O[C@]2(C3)[C@H](C)CCC3C(C)(C)[C@H](O)[C@H](O)C[C@@]32C)C1=O (stereo partly specified) | 7.94 µM (active) |  | 
2 | C=C(C)[C@@H]1CC[C@]2(C)CC[C@]3(C)C(CCC4[C@@]5(C)CC[C@H](O)C(C)(C)C5CC[C@]43C)C12 (stereo partly specified) |  | 14.4% (inactive) | 
3 | Cc1cc(CNC(=O)c2cc(C(=O)NCc3ccc(F)c(C)c3)ncn2)ccc1F |  | 23.7% [at 57.1 µM] (inactive) | 
4 | O=C(Cc1ccccc1)OC[C@H]1O[C@H](O[C@H]2O[C@H](CO)[C@@H](O)[C@H](O)[C@H]2O)[C@H](O)[C@@H](O)[C@@H]1O |  |  | inactive [at 33.1 µM]
5 | CCCCS(=O)(=O)NC(Cc1ccc(OCCCCC2CCNCC2)cc1)C(=O)O (stereo unspecified) |  | -2.22% [at 57.1 µM] (inactive) | 
6 | C/C(=C\CCC(C)(C)O)CCO[C@@H]1O[C@H](CO[C@@H]2O[C@@H](C)[C@H](O)[C@@H](O)[C@H]2O)[C@@H](O)[C@H](O)[C@H]1O |  | -17.6% (inactive) | 
7 | C=C1CCC2[C@](C)(CO)CCC[C@@]2(C)[C@@H]1CCC1=CCOC1=O (stereo partly specified) |  | 0.041% (inactive) | 
8 | CCC(C)C(C(=O)O)N1Cc2c(OCC=C(C)C)c(C)c(OC)c(C(=O)O)c2C1=O (stereo unspecified) |  | -8.57% (inactive) | 
9 | C=C1C(O)CC2C(C(=O)O)=COC(OC3OC(CO)C(O)C(O)C3OC(=O)/C=C\c3ccc(O)cc3)C12 (stereo unspecified) |  |  | inactive [at 33.1 µM]
10 | OC[C@H]1O[C@@H](Oc2cc(O)cc(-c3cc4ccc(O[C@@H]5O[C@H](CO)[C@@H](O)[C@H](O)[C@H]5O)cc4o3)c2)[C@H](O)[C@@H](O)[C@@H]1O |  | -11.9% (inactive) | 
11 | CNC(=O)c1ccc2c(c1)CCO[C@H]2CCN1CCN(c2ccc(C(N)=O)cc2)CC1 |  |  | inactive; activator
